This is an account of results in PubChem BioAssay AID1220 (Sanford-Burnham Center for Chemical Genomics, 2008).

“And” between values parts separate entries of the source, which are not always exact repeats. Equal entries are not always repeated. Hit rate of the full screen: of about 190,000 compounds, about 1,300 (0.68%) were called active. The sample holds actives, similar compounds and a random draw of the others, so the mix is not that of the screen. Rule as the data show it: active = inhibition above about 50%; inactive = the rest. A structure can be active in one record and inactive in another.

In this test the target is Mannose-6-phosphate isomerase (Homo sapiens) (UniProt P34949). Description: human PMI inhibitors, high substrate, primary screen, biochemical, fluorescence intensity, high mannose 6-phosphate (AID 1220). The following applies: recombinant PMI enzyme, coupled fluorescence intensity; at 20 µM; stronger effect = higher value.
Mannose-6-phosphate isomerase (Homo sapiens), sequence (P34949 whole entry, looked up): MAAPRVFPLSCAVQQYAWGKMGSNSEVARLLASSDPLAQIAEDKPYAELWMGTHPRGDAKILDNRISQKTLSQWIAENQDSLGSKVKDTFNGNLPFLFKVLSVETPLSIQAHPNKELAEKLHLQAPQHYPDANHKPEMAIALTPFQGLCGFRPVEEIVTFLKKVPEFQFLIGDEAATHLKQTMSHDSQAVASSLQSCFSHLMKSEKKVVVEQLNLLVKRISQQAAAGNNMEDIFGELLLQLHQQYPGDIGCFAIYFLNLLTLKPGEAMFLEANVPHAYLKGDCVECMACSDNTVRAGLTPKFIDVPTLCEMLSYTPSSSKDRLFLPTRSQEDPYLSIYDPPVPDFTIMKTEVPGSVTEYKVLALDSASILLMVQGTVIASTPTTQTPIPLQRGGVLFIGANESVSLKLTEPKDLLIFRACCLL
For `O=[N+]([O-])c1cccc(C2Nc3cccc4cccc(c34)N2)c1`, the inhibition (usually the drop in the measured response relative to a control, in per cent) was -12.5% (inactive).
Take `COc1ccc(CNC(=O)C(c2ccncc2)N(C(=O)Cc2cccs2)c2ccccc2)cc1` (stereo unspecified): the inhibition is 1.9% (inactive).
`Cc1cc(N2CCN(C)CC2)nc2ccc(NC(=S)NCCCN3CCc4ccccc4C3)cc12`: the inhibition was 58.5% (active).
The value for `Cc1cc(Nc2ccc(F)cc2Cl)n2ncnc2n1` was 16.6% (inactive); that for `CC1CN(C2=Nc3cccc4cccc2c34)CC(C)O1` (stereo unspecified) was 59.2% (active); that for `O=C(Nc1ccc2c(c1)OCCO2)c1ccc(Br)s1` was -2.3% (inactive).
Consider `CCn1cc(C(=O)NCCCN2CCN(C)CC2)c(=O)c2cc(S(=O)(=O)N3CCc4ccccc4C3)ccc21`, for which the inhibition is -2.9% (inactive).
In the case of `S=C(c1ccc2c(c1)OCO2)N1CCCCCC1`, the inhibition was 3.6% (inactive).
On to `CCOC(=O)c1c(OCC)[nH]c2ccc(O)cc12`, for which the inhibition is -2.7% (inactive).
Turning to `O=[N+]([O-])c1ccc(COc2cccc(CNc3ccc(Br)cc3)c2)cc1`, the inhibition is 19.9% (inactive).
Consider `O=C(NC1Cc2ccccc2C1)c1cc(COc2ccc(F)cc2Cl)on1`, for which the inhibition is -6.1% (inactive).
As for `Cn1c(=O)c2c(-c3ccc(C(C)(C)C)cc3)n(N3CCOCC3)cc2n(C)c1=O`, the inhibition is -3.7% (inactive).
For the compound `CCCCCCCSc1nnc(-c2ccccc2N)c(=O)[nH]1`, the inhibition was 13.6% (inactive).
As for `O=C(Nc1ccccc1N1CCCCC1)c1ccc(-c2cccc(Cl)c2)o1`, the figure is 1.7% (inactive); as for `COCc1cc(CN2CCCC2)c(O)c2ncccc12`, 35.4% (inactive).
For `COc1ccc(N2C(=O)CSC(c3ccccc3)C2=O)cc1` (stereo unspecified), the inhibition was 4.1% (inactive).
The value for `Cc1[nH][nH]c(=O)c1C(c1cc([N+](=O)[O-])ccc1O)c1c(C)[nH][nH]c1=O` was 31.8% (inactive); that for `COc1ccccc1NC(=O)c1sc2nc(-c3ccco3)ccc2c1N` was 11.5% (inactive).
As to `O=S(=O)(Nc1c(S(=O)(=O)c2ccccc2)c2nc3ccccc3nc2n1C1CCCCC1)c1ccccc1`, the inhibition is 59.7% (active).
`Cn1c(CN2CCCCC2)nc2cc(NC(=O)c3ccc(F)cc3)ccc21`: the inhibition was 10.4% (inactive).
`Oc1ccc(NC(=S)Nc2ccccc2)cc1`: the inhibition was 16.4% (inactive).
On to `COP(=O)(OC)c1nc(-c2ccccc2)oc1N1CCOCC1`, for which the inhibition is -10.4% (inactive).
`N/C(=N\OC(=O)c1cc(Cl)ccc1Cl)c1ccccn1`: the inhibition was -10.6% (inactive).
With `CC(=O)NCCc1ccc(S(=O)(=O)N2CCOCC2)cc1`, the inhibition is -2.7% (inactive).
As for `O=C(Cn1ccccc1=O)c1ccc(Cl)cc1`, the inhibition was -5.5% (inactive).
The value for `Cc1ccc(/C=C/C(=O)NCc2cccs2)cc1` was -6.3% (inactive); that for `COc1ccc(C(=O)N2CCN(Cc3cc(OC)c(O)c(OC)c3)CC2)cc1OC` was 61.1% (active).
In the case of `Cc1cc(NC(=O)c2ccccc2)n(-c2nc3ccccc3[nH]2)n1`, the inhibition was 59.2% (active).
With `CC1(C)CC(=O)C2=C(C1)OC(N)=C(C#N)C2c1ccccc1[N+](=O)[O-]` (stereo unspecified), the inhibition is 47.5% (inactive).
Consider `Cn1cc(C2N3CC4(C)CN2CC(C)(C3)C4=O)c2ccccc21` (stereo unspecified), for which the inhibition is 4.5% (inactive).
As for `O=c1oc(-c2cccs2)nc2ccc(Br)cc12`, the inhibition is -3% (inactive).
As for `Cc1cc(O)c(C=Nc2ccc(Cl)cn2)c(=O)o1`, the inhibition was -60.9% (inactive).
For the compound `CCOC(=O)Cc1csc(SCC(=O)NC2CCCCC2)n1`, the inhibition was -6% (inactive).
For `Cc1cccc(NS(=O)(=O)c2cc(C(=O)N3CCOCC3)ccc2Cl)c1`, the inhibition was 6.8% (inactive).
Regarding `COc1cccc(C2=NCCc3cc4c(cc32)OCO4)c1OC`, the inhibition was 1.3% (inactive).
As for `CCOc1cc(C)cc2oc(=O)cc(-c3ccccc3)c12`, the inhibition is 6.3% (inactive).
On to `COc1ccc(-n2c(C(C)(C)C)csc2=Nc2c(C)n(C)n(-c3ccccc3)c2=O)cc1`, for which the inhibition is 5.7% (inactive).
For `COc1cc(/C=C(\C#N)c2nc3ccc(C)cc3[nH]2)cc([N+](=O)[O-])c1O`, the inhibition was 64.5% (active).
`CN(CC(=O)Nc1ccc(N2CCOCC2)cc1)C(=O)C1CCCC1`: the inhibition is 9.6% (inactive).
Consider `Cc1nn(-c2ccccn2)c2c1-c1nc(N3CCOCC3)ncc1CC2`, for which the inhibition was 57.5% (active).
The value for `Nc1cc2c(cc1O)CCCC2` was 54.3% (active).
As for `CSc1ccccc1NC(=O)CCn1c(=O)sc2ccccc21`, the inhibition is -0.9% (inactive).
Consider `Cc1ccccc1Nc1nc(N)nc(CN2CCN(Cc3ccc4c(c3)OCO4)CC2)n1`, for which the inhibition was -1.7% (inactive).
For the compound `Clc1ccc(C2=NCCN2)cc1`, the inhibition is 1.4% (inactive).
Consider `O=c1[nH]snc1N1CCOCC1`, for which the inhibition was -7.2% (inactive).
For `CCOc1cc(/C=C2/N=C(C)C(C(=O)OC)=C2O)ccc1O`, the inhibition is 31.3% (inactive).
For the compound `CCOc1cc(N2CCOCC2)c(OCC)cc1NC(=O)c1ccco1`, the inhibition is 25.1% (inactive).
As for `O=C(NCc1ccco1)C1Cc2ccccc2CN1C(=O)c1ccco1` (stereo unspecified), the figure is -0.2% (inactive); as for `CC(=O)Nc1ccc(S(=O)(=O)Nc2nc3ccccc3nc2N2CCCCCC2)cc1`, 2.2% (inactive); as for `CCC/C=N/NC(=O)c1cc(-c2ccccc2)nc2ccccc12`, -2.1% (inactive).
The value for `O=C(c1ccncc1)N(c1ccc2oc3c(c2c1)CCCC3)S(=O)(=O)c1cccc([N+](=O)[O-])c1` was 6% (inactive); that for `Cc1cc(C)n(-c2nc(NCc3cccnc3)c3c4c(sc3n2)COC(C)(C)C4)n1` was 6.9% (inactive); that for `CN(C)N1C(N)=C(C#N)C(c2ccsc2)C2=C1CC(C)(C)CC2=O` (stereo unspecified) was 18.1% (inactive).
For `CCN(CC)P(=O)(Nc1ccccc1Br)c1ccc(N(C)C)cc1NC(=O)c1ccco1` (stereo unspecified), the inhibition is 16.4% (inactive).
Consider `CCOc1ccc2noc3c2c1C(=O)c1ccccc1-3`, for which the inhibition was 19% (inactive).
With `COc1ccc(N=c2sc3ccccc3n2C)cc1`, the inhibition is 0.4% (inactive).
For `O=C(NNC(=O)C1CC(c2cccnc2)=NO1)Nc1ccccc1F` (stereo unspecified), the inhibition was -6.2% (inactive).
As for `COc1ccccc1NC(=O)C/C(N)=N/O`, the inhibition is -9.6% (inactive).
`COC(=O)c1ccc(CC(=O)c2ccc(O)cc2O)o1`: the inhibition was -59.1% (inactive).
With `C/C(=N\Nc1ccc(F)cc1F)c1ccc(N2CCOCC2)cc1`, the inhibition is -144% (inactive).
For `N#C/C(=N\Nc1cc(Cl)cc(Cl)c1)c1nnc2n1CCCCC2`, the inhibition was 14.3% (inactive).
Regarding `COc1cc(CN2CCN(S(=O)(=O)c3ccc(NC(C)=O)cc3)CC2)cc(OC)c1O`, the inhibition is 50.8% (active).
`COc1cccc(/C=N/NC(=O)C(=O)N/N=C/c2cccc(OC)c2O)c1O`: the inhibition was -27.8% (inactive).
Regarding `c1ccc2[nH]c(-c3ccnc4ccccc34)nc2c1`, the inhibition is 51.2% (active) and -1.5% (inactive).
Regarding `Cc1ccc(Nc2c([N+](=O)[O-])ccc3c2=NC2(CCCCC2)N=3)cc1`, the inhibition is 50.8% (active).
Take `COc1ccc(CC(=O)Nc2ccccc2C(=O)N2CCOCC2)cc1`: the inhibition was 5.3% (inactive).
As for `CCN1C(=O)/C(=C\N2CCCCCC2)SC1=S`, the figure is 7% (inactive); as for `COC(=O)c1ccc(OC(=O)c2ccco2)cc1`, -6.2% (inactive); as for `Clc1ccc(CNc2ccccc2NCc2ccc(Cl)nc2)cn1`, 53.8% (active).
For `Cc1ccc(S(=O)(=O)N2CCC(=O)N(CCOCc3cccc(F)c3)CC2)cc1`, the inhibition was 6.5% (inactive).
Consider `Cc1ccc2c(c1C)OC(=O)CC2(C)C`, for which the inhibition is -5.5% (inactive).
As to `O=C1C2C3C=CC(C3)C2C(=O)N1Cc1ccccc1` (stereo unspecified), the inhibition was 10% (inactive).
For the compound `CCOC(=O)COn1c(=O)c(=O)n(O)c2ccccc21`, the inhibition was 24.9% (inactive).
For `CCOC(=O)N1CCN(c2cc(=O)n(-c3ccccc3C)c(=O)[nH]2)CC1`, the inhibition is -8% (inactive).
The value for `O=[N+]([O-])c1ccc(O)c(C=Nc2cccc3ncccc23)c1` was 52.5% (active); that for `CN(C)N1C(N)=C(C#N)C(c2cccnc2)C2=C1CC(C)(C)CC2=O` (stereo unspecified) was 8.6% (inactive); that for `O=C(NCCN1CCCCC1)c1cc(OCC(F)(F)F)ccc1OCC(F)(F)F` was 7.9% (inactive).
In the case of `O=C(Nc1ccccc1)C1=C[C@H](c2ccccc2)C[C@H](OCc2ccc(CO)cc2)O1`, the inhibition is 8.7% (inactive).
As for `CC(C)C(=O)NC(c1ccco1)c1c(O)ccc2ccccc12` (stereo unspecified), the inhibition is 56.9% (active).
For the compound `Cc1nn(C)c(C)c1NC(=O)CC12CC3CC(CC(C3)C1)C2`, the inhibition is -1.3% (inactive).
Consider `CCOc1ccc(NC(=S)N(CCN2CCOCC2)Cc2cc3cc4c(cc3[nH]c2=O)OCCO4)cc1`, for which the inhibition was 24.8% (inactive).
Regarding `O=C(O)c1cccc(NS(=O)(=O)c2ccc(Cl)c(C(=O)O)c2)c1`, the inhibition is 1.9% (inactive).
Regarding `CC(C)OCCCNC(=S)NNC(=O)C(c1ccccc1)c1ccccc1`, the inhibition was -14.8% (inactive).
In the case of `Cc1ccc(C2C3CN(C(C)C)CC=C3C(C#N)=C(N)C2(C#N)C#N)cc1` (stereo unspecified), the inhibition is 24.4% (inactive).
As to `CC(=O)Nc1ccc2nc(NC(=O)COc3ccc([N+](=O)[O-])cc3)sc2c1`, the inhibition was 9.4% (inactive).
The value for `CCC(=O)NC1=C(NC(C)c2ccccc2)C(=O)c2ccccc2C1=O` (stereo unspecified) was -10.2% (inactive); that for `COc1cc(CN2CCN(Cc3ccc(C)cc3)C(CCO)C2)ccc1O` (stereo unspecified) was 14.3% (inactive); that for `CC1=C(C#N)c2nc(N)c(C#N)c(C)c2/C1=C\c1ccc(-c2ccccc2C(=O)O)o1` was 10.6% (inactive).
As for `CCC(=O)Nc1cccc(C(=O)/C=C/c2ccc(F)cc2)c1`, the figure is 9.5% (inactive); as for `CCN1CCN(c2cc(C)c3cc(NC(=O)c4ccc(Br)o4)ccc3n2)CC1`, -5.1% (inactive); as for `Cc1nc(C#N)c(N/N=C/c2cccc(Cl)c2)o1`, 12.6% (inactive).
Regarding `CCC(C)C(=O)Nc1ccc(OC)cc1OC` (stereo unspecified), the inhibition is 5.6% (inactive).
As for `CC(C)Cc1nnc(NC(=O)CSc2nc(N)cc(=O)[nH]2)s1`, the figure is -6.4% (inactive); as for `O=C(COC(=O)c1cccs1)Nc1cc(S(=O)(=O)N2CCOCC2)ccc1Cl`, -2.3% (inactive); as for `O=C(Cn1cnc2ccccc2c1=O)Nc1ccc2c(c1)OCCO2`, 52.9% (active).
For `CCOC(=O)C1=C(CC)OC(N)=C(C#N)C1c1cccs1` (stereo unspecified), the inhibition was 4.7% (inactive).
